Hits are enriched below; roughly 4% of the tested compounds scored in any of these assays.
Rv3671c inh – inhibits the M. tuberculosis serine protease Rv3671c; AID 2606; hit rate 0.048% among 320,000; inhibition, % at 5.96 µM; P9WHR9; in the data active means inhibition above about 38%;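 further: extracellular domain of Rv3671c used as enzyme; 0% = enzyme with DMSO and 100% = no enzyme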
Mtb UGM inh – blocks M. tuberculosis UGM enzyme; P9WIQ1; purified UGM, fluorescence polarization probe displacement; inhibition, % at 10 µM; hit rate 0.06% among 320,000; AID 504406; in the data active means inhibition above about 10%, passing the limit was not always enough; inconclusive means no clear call, values can overlap the other calls
RecA splice inh – blocks M. tuberculosis RecA intein splicing; inhibition, % (test concentration not listed); P9WHJ3; cell-free RecA intein splicing, fluorescence; hit rate 0.75% among 290,000; in the data active means inhibition above about 30%; inconclusive means no clear call, values can overlap the other calls;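 further: 0% = vehicle wells and 100% = reference inhibitor control wells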
Target sequence (P9WHJ3 whole entry, looked up, canonical isoform): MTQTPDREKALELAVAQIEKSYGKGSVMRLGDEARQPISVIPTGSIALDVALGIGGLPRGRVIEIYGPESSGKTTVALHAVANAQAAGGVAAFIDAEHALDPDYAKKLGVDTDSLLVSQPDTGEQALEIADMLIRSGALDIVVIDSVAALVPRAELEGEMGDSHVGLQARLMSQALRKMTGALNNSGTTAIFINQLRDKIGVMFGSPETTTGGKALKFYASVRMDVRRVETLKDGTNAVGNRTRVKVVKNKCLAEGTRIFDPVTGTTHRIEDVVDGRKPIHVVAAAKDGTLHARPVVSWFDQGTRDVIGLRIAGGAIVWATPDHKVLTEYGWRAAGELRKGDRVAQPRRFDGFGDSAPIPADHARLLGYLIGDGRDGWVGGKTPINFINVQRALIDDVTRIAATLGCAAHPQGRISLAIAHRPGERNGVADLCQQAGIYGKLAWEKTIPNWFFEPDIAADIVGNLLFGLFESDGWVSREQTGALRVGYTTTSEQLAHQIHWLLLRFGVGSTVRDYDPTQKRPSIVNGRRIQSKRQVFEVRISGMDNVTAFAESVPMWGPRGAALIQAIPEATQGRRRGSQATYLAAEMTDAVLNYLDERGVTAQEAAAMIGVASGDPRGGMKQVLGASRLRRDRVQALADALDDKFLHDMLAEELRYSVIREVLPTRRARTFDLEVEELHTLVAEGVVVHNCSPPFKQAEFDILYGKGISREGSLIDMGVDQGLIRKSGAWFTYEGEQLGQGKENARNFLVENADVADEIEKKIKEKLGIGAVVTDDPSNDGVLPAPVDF
GDH-TPI inh – GDH-TPI coupled enzyme inhibition counter-screen; AID 588335; inhibition, % at 4.8 µM; hit rate 1.2% among 360,000; GDH-TPI coupled enzyme counterscreen, NADH absorbance; in the data active means inhibition above about 30%;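 further: 0% = DMSO wells and 100% = wells lacking the enzyme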
Mtb betalactam – beta-lactam sensitization of Mtb H37Rv; M. tuberculosis H37Rv growth with meropenem, percent inhibition; inhibition, % at 25 µM; hit rate 0.27% among 330,000; call rule not given here;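 further: growth measured after seven days incubation then overnight dye step; 0% = bacteria only wells and 100% = bacteria with antibiotic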
FBA Mtb inh – inhibitors of M. tuberculosis fructose-bisphosphate aldolase; P9WQA3; purified M. tuberculosis FBA, fluorescence read-out; hit rate 2.3% among 360,000; inhibition, % at 1 µM; in the data active means inhibition above about 27%;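 further: 0% = vehicle and 100% = reference inhibitor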
* = called active by the depositor; ? = inconclusive; · = no result given; + = active, no number.

SMILES	Rv3671c inh	Mtb UGM inh	RecA splice inh	GDH-TPI inh	Mtb betalactam	FBA Mtb inh
O=c1[nH]c(-c2ccccn2)cc2ccccc12	-12.2	1.4	5.0	20.1	41.5	120.8*
Cc1ccc(-n2c(SCC(=O)NC3CCS(=O)(=O)C3)nc3ccccc3c2=O)cc1C (stereo not drawn)	6.6	-1.5	-4.7	-3.2	2.3	-1.7
COc1ccc(C(=O)N/N=C/C(Br)=C/c2ccccc2)cc1	-10.3	-1.5	-1.6	30.7*	-0.8	-7.8
O=c1c(Cl)c(N/N=C/c2ccc(Br)cc2)cnn1-c1ccccc1	-13.9	-2.5	4.2	55.9*	84.6	2.8
Nc1c(-c2ccccc2)c(CSc2nc3ccccc3[nH]2)nn1-c1ccc(Cl)cc1	-14.1	-1.8	15.8	3.8	2.5	-4.9
O=C(OCc1cnc(Cl)s1)c1ccccc1Cl	0.4	·	1.9	0.4	-1.5	-0.1
CCc1nc2c(OCCn3cccc3)cccn2c1N(C)C(=O)c1ccc(OC)cc1	·	·	·	9.3	·	0.0
CC(=O)CSc1nc2cc3c(cc2cc1C#N)OCCO3	7.7	-1.3	-3.5	32.9*	4.9	3.4
COc1ccc2cc3cc(C(=O)N4CCCCCC4)oc3nc2c1	-2.9	2.8	0.8	38.9*	4.0	85.9*
S=C(N/N=C/c1ccc(Cl)c(Cl)c1)Nc1ccccc1Cl	-4.5	0.3	-0.7	2.5	13.0	-2.5
Cc1ccccc1S(=O)(=O)/N=C(/Nc1c(C)n(C)n(-c2ccccc2)c1=O)c1ccccc1	3.9	0.2	-0.6	-9.8	-0.7	-1.7
CCOc1cc(C2NN=C(c3ccc(C)cc3)S2)ccc1O (stereo not drawn)	5.7	0.8	·	34.4*	98.6	3.9
C=CCn1c(=O)[nH]c2cc(C(=O)N3CCN(c4ccc(C(C)=O)cc4)CC3)ccc2c1=O	-3.6	0.5	2.5	35.6*	3.0	-0.6
O=C(N/N=C/c1ccc(OC(=O)c2ccccc2)cc1)c1cccnc1	-4.8	-1.1	22.6	0.0	-3.3	+
N#CCCN(C(=O)CCl)c1cccc(Cl)c1	10.4	-2.4	45.3*	-2.2	98.9	-2.2
Cc1nn(-c2ccccc2)c2c1C(c1ccc(Br)s1)C(C#N)=C(N)O2 (stereo not drawn)	·	·	·	4.7	·	0.0
COc1ccccc1/C=C/C(=O)Nc1cccnc1	-7.4	2.9	0.6	34.8*	-5.9	1.7
Cc1nc2ccccc2c2c1C(=O)N(C(C)C)C2=O	-5.7	-1.4	41.1*	4.1	-7.4	-1.6
CC(=O)c1ccc(Nc2nc(C(C)N)cs2)cc1 (stereo not drawn)	·	·	·	31.2*	·	-5.4
O=C(c1cc2cc3ccc(Cl)cc3nc2o1)N1CCC2(CC1)OCCO2	-3.9	1.7	1.0	39.1*	98.1	-3.2
Cc1nc(CC(=O)c2ccc(O)c(C)c2O)cs1	-11.8	-1.2	2.6	59.3*	-2.4	-0.6
C/C(=N\NC(=O)c1cccc(S(=O)(=O)N2CCOCC2)c1)c1ccc(C#N)cc1	0.5	2.8	-0.5	-0.7	-7.9	-2.6
N=c1c(C(=O)NC2CCCC2)cc2c(=O)n3ccccc3nc2n1CCN1CCOCC1	6.9	1.8	-82.2	12.0	-1.1	176.3*
O=S(=O)(c1cc(F)ccc1F)N1CCC2(CC1)OCCN2S(=O)(=O)c1cccs1	3.1	1.7	4.6	-4.6	-6.7	0.9
Cc1cc(C)n2ncc(C(=O)NCc3ccccc3)c2n1	-3.1	3.9	1.1	13.0	-7.9	23.6
SMILES	Rv3671c inh	Mtb UGM inh	RecA splice inh	GDH-TPI inh	Mtb betalactam	FBA Mtb inh
COc1ccc(CCNC(=O)C(=O)NCc2cccs2)cc1OC	-9.5	-0.1	-1.6	-7.7	-0.6	-0.1
Cc1c(C)c2c(OCC(=O)NCC3CCC(C(=O)O)CC3)cc3c(c2oc1=O)CCC(C)(C)O3 (stereo not drawn)	·	·	·	7.6	·	120.1*
Cc1cc(C)c(NC(=O)CNC(=O)COC(=O)C2=COCCO2)c(C)c1	1.0	-0.8	0.5	0.0	7.5	3.4
C/C(=N\NC(=O)c1nc2ccccn2c1C)c1cc2ccccc2o1	0.9	1.2	-1.3	33.4*	5.2	1.2
O=S(=O)(c1ccc(Nc2ccc(-c3ccc4c(c3)OCCO4)nn2)cc1)N1CCCC1	-63.9	-3.0	4.3	33.9*	-0.6	1.3
Cc1ccc(-n2nc(C)c(NC(=O)CCl)c2C)cc1C	0.8	1.5	42.5*	-5.2	96.7	1.1
COc1cc2c(cc1OC)CN(C(=O)C1CCCN(C(=O)c3ccc(Cl)cc3)C1)CC2 (stereo not drawn)	-9.9	2.9	·	4.0	-6.6	-0.3
CCOC(=O)CSc1nc2nc(Cl)c(Cl)nc2[nH]1	·	·	·	32.7*	·	+
Cc1cc(OCC(=O)NCCc2ccc(Cl)cc2)c2c(C)cc(=O)oc2c1	-0.1	-2.0	-0.5	0.8	0.3	4.2
CN1CCc2c(sc3nc(SCC(=O)N4CCCCC4)n(-c4ccccc4)c(=O)c23)C1	-3.0	-0.1	4.4	38.8*	23.5	20.7
Cc1ncc(CO)c(CNc2ccc(-c3nc4ccccc4[nH]3)cc2)c1O	·	-2.2	-3.7	41.9*	-5.2	13.5
O=C(N=Nc1c(O)[nH]c2ccccc12)c1cc(-c2cccs2)[nH]n1	-35.8	3.4	-1.0	35.0*	-0.2	-1.8
O=c1cc(-c2ccc(O)cc2)oc2c(-c3c(O)cc(O)c4c(=O)cc(-c5ccc(O)cc5)oc34)c(O)cc(O)c12	-9.5	·	·	35.3*	4.4	1.1
COC(=O)C1C2c3ccccc3OC1(C)N=c1s/c(=C/c3cn(C)nc3C)c(=O)n12 (stereo not drawn)	-8.6	1.4	0.2	55.5*	4.6	-7.4
CC(C)n1cc2c(N)ncnc2n1	·	·	·	-8.8	·	-0.7
CCC(C(=O)Nc1ccc2c(c1)OCCO2)n1c(=O)[nH]c2ccccc2c1=O (stereo not drawn)	-9.8	-1.0	4.3	6.6	-3.9	2.8
C=CCOc1c2ccc(C(=O)NCc3ccc(C)cc3)cc2nn1C	-2.6	-2.0	-0.6	-10.0	-4.7	12.5
CC(=O)C[C@H](O)CC(=O)[C@H]1OC(=O)[C@H](C)C/C=C\Cc2ccccc21	-4.0	-1.4	·	0.0	-4.9	-3.1
OC(c1ccccc1)c1nc2ccccc2[nH]1 (stereo not drawn)	-0.7	-0.4	-2.6	-0.7	-1.5	-0.5
CN1CCN(C(=O)/C(=C\c2cccnc2)NC(=O)c2cccc(Br)c2)CC1	-4.0	-1.0	2.7	-7.6	-7.7	3.0
CCOc1ccc(NC(=O)CN(C)C(=O)COc2cccc3c2OC(C)(C)C3)cc1OCC	-5.5	-1.9	·	11.7	1.5	2.7
CCN1c2ccccc2-c2nc3ccccc3n2C1c1ccco1 (stereo not drawn)	-7.5	0.7	-65.2	8.7	-9.0	+
COc1ccc(OC)c(S(=O)(=O)Oc2ccc(N)c3ccccc23)c1	-32.7	1.9	17.2	20.0	-14.1	0.6
CNc1ccccc1C(=O)OC(C)C(=O)Nc1ccc(Cl)cn1 (stereo not drawn)	-7.7	1.5	-7.8	21.6	?	112.1*
COc1ccc(C)cc1NC(=O)CCCN1C(=O)CN(C)C1=O	-5.0	-1.8	·	-6.6	-0.9	-1.6
OCc1ccccc1-c1cccc2nccn12	·	·	·	12.9	·	15.2
CCOC(=O)C1CCCN(C(=O)c2cc(-c3ccncc3)nc3ccccc23)C1 (stereo not drawn)	0.3	1.3	·	3.1	4.0	0.5
O=C(NCCc1nc2ccccc2[nH]1)/C(=C/c1ccco1)NC(=O)c1ccc(Br)o1	1.6	-2.5	2.7	33.5*	-1.7	-2.2
